# The whole screen tested about 48,000 compounds, of which about 13,000 (27%) showed an effect of 50% or more. This is one part of the list.
# System: Wolbachia pipientis
# Experiment: Anti-Wolbachia Cell-Based Screen
# Type: functional
# Parameters: scale not given: in the data most compounds retested in dose-response had high values
# Settings: 5 µM
row,Structure (SMILES),Percent Effect [%]
1,CCN1C(=O)[C@H]2CN(Cc3cccnc3)C[C@H]2C12CCN(C(C)=O)CC2,-22.31
2,CCc1cccc(OCC(=O)N2CCCC(n3cncn3)C2)c1 (stereo not drawn),9.617
3,COCCCN1CCC(N(Cc2noc(C)n2)C(C)=O)C1 (stereo not drawn),116.1
4,Cc1nn(C)c(N(C)C)c1CNCCC(=O)NC1CCCCC1,122.8
5,CCN(C)Cc1cnc(S(=O)(=O)CC)n1CCOC,2.274
6,CNC(=O)CCc1cc(C2CCNCC2)nc(C)n1.Cl.Cl,115.3
7,Cl.Fc1ccc(F)c(CN2CCC(c3cc4ncccc4cn3)CC2)c1,84.15
8,CCN(CCc1nc2cc(C)ccc2[nH]1)C(=O)COC,16.32
9,Cn1nc(C(=O)N2CCCC2)c2c1CN(CC1CCOCC1)C2,-10.68
10,NC(=O)CN1C(=O)CO[C@H]2CN(Cc3ccc(F)c(F)c3)C[C@H]21,0.7627
11,CCOc1ccc(NC(=O)c2cc3c([nH]c2=O)CCC3)cc1,108.3
12,Cl.OC(CNCc1ccccc1C(F)(F)F)c1ccccc1 (stereo not drawn),-21.52
13,CCNS(=O)(=O)c1ccc(C)c(C(=O)N(CCC#N)Cc2ccco2)c1,-4.86
14,CC(Oc1ccc(S(C)(=O)=O)cc1)C(=O)NC(N)=O (stereo not drawn),-0.9866
15,CC(C)c1nn2c(-c3cnn(C)c3)nnc2s1,112.2
16,CN(C)CCCN1CC2(CCN(C(=O)C3(C)CCCCO3)CC2)OC1=O (stereo not drawn),3.267
17,CCCNC(=O)CCNC(=O)c1ccccc1N1CCOCC1,6.654
18,Cc1ccc(C(=O)N2CCN(c3ncnc4nc(N)ccc34)CC2)o1,-4.077
19,COc1ccc(-c2c(C)nn3c(=N)c(C#N)n[nH]c23)cc1OC,107.4
20,CC(CNC(=O)c1cc(-n2cccn2)ccn1)Cn1ccnc1 (stereo not drawn),-5.602
21,O=C1CC[C@@H]2[C@@H](CCN2C(=O)C2CCOCC2)N1CC1CC1,-4.769
22,Fc1cccnc1CN1CCCCC1c1ccn2ccnc2n1 (stereo not drawn),6.686
23,c1ccc(OCCCN2CCN(c3ccc4nncn4n3)CC2)cc1,7.239
24,Cc1cc(OCC(O)c2nc3c([nH]2)CC(C)(C)CNC3=O)ccc1Cl (stereo not drawn),90.28

row,Structure (SMILES),Percent Effect [%]
1,CC(NC(=O)N1CCN(c2cccs2)CC1)c1ccncc1 (stereo not drawn),-4.876
2,CCN1C(=O)C2(CCOCC2)c2cc(NC(=O)COC)ccc21,1.52
3,Cc1ccc(-n2nc3n(c2=O)CCN(C(=O)c2ccc(Cl)cc2)C3)cc1,122
4,Cc1ccn2cc(C(=O)N3CCCC3c3c(C)nn(C)c3C)nc2c1 (stereo not drawn),3.405
5,Cc1cccc(N(CCC(N)=O)C(=O)c2ccnc(C)n2)c1,-10.53
6,COc1ccc(-c2nc3c([nH]2)CCNC3C(=O)O)c2ccc(C)nc12 (stereo not drawn),11.46
7,CNC(=O)CN1CCC(NC(=O)N(C)Cc2cc(C)on2)CC1,7.433
8,COCC(=O)N1CCN(c2cc(C)nc(C3CCCN3C(C)=O)c2)CC1 (stereo not drawn),105.4
9,CC(=O)N1CCC(N[C@@H]2CO[C@H](CNC(=O)c3cccs3)[C@H]2O)CC1,1.318
10,N#Cc1cccnc1N1CCCN(C(=O)CCc2cccs2)CC1,-1.405
11,CC(C)NC(=O)C[C@@H]1CCNC[C@@H]1Cc1cc(-c2ccccn2)on1,-9.264
12,CS(=O)(=O)c1ccc2c(c1)N(C(=O)Cc1ccc(F)cc1)CCC2,9.452
13,O=c1cc(N2CCCCC2)cnn1CCCn1cccn1,21.14
14,CS(=O)(=O)NC1CCc2[nH]c(=O)ccc2C1 (stereo not drawn),99.95
15,CN1CCC(N(Cc2ccccc2)C(=O)c2ccn3cncc3c2)CC1,-5.801
16,CCc1cnc(N)nc1NCc1ccc(OC)c(OC)c1,-14.4
17,CCN(CC1CCCO1)C(=O)Nc1cccc(Cl)c1OC (stereo not drawn),103.8
18,CCn1cnnc1C1CCN(C(=O)CCCOc2ccccc2)CC1,6.265
19,CC(C)(O)CNC(=O)c1sccc1Br,4.512
20,Cc1ncccc1-c1cc2cccnc2n1CCCNC(=O)C(C)(C)C.Cl,83.99
21,CCc1nc(N2CCCC(CCOC)(C(=O)O)C2)ncc1C (stereo not drawn),2.702
22,Cn1ccnc1CNC(=O)N1CCCC(Cc2nccn2C)C1 (stereo not drawn),-2.047
23,COCCn1cc(C(=O)N2CCCC(n3cncn3)C2)ccc1=O (stereo not drawn),-8.291
24,CCC1=N[C@@]2(CC[C@@H]3CN(S(=O)(=O)CC(C)C)C[C@@H]32)C(=O)N1C,-2.639
